Measurements from PubChem BioAssay AID1745848 (National Center for Advancing Translational Sciences (NCATS), 2022).
In all, about 2,100 compounds went through this assay and about 940 (45%) were called active. Roughly 48% stayed inconclusive and do not appear here. The call rests on the fitted dose curve; in most records, active means well fitted inhibition curve with a large enough effect; inconclusive means small, poorly fitted or top-dose-only effect; inactive means no such curve, though single readings can be large or run the other way. The set was probably picked from earlier hits. The list shows a part of the results.

Assay: Confirmatory qHTS for Inhibitors of ATXN expression; further: nearly all actives have a fitted effect of over 65% in size
Settings: ATXN2-luciferase reporter cells, luminescence, 24 h; series mostly up to 11.5 µM
How it was run: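 A titration, incubated 24 h with reporter cells expressing ATXN2-luciferase. Luminescence (SteadyGlo) gives ATXN2 expression, multiplexed GF-AFC fluorescence gives viability; normalised to DMSO and medium-only wells.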
Potency means the concentration at half of the fitted maximal effect.

Potency, active:
Cn1c(/C=C/c2ccc(Cl)cc2)c([N+](=O)[O-])c(=O)n(C)c1=O 22.4 µM, COc1ccccc1NS(=O)(=O)c1cccc(C(=O)N/N=C/c2ccc([N+](=O)[O-])o2)c1 11.2 µM, Oc1ccc(Cc2ccccc2)c2cccnc12 10 µM, Cc1sc2ncnc(NCC(O)c3ccc([N+](=O)[O-])cc3)c2c1C (stereo not given) 3.16 µM, CC1=C(CC[C@@H](C)CO)OC2CC3C4CCC5CC(O)CCC5(C)C4CC(=O)C3(C)C12 (stereo not given in full) 3.16 µM, C=CCn1c(COc2ccccc2)nnc1SC(C)C(=O)N/N=C/c1cc(Cl)ccc1O (stereo not given) 3.98 µM, COc1cccc(/C=N/Nc2ncnc3c2ncn3Cc2ccccc2)c1O 0.708 µM, CCc1nc2ccc(C(=O)Nc3cc(-c4ccccc4)ccc3OC)cn2c1N(CC)CC(=O)N(C)C 28.2 µM, CCc1cc(-c2nnn(CCC3COCCO3)c2CC)ccc1-c1cn(CCc2c[nH]c3ccccc23)nn1 (stereo not given) 8.91 µM, COc1cc(C(=O)N/N=C(\c2ccccc2)c2ccccn2)cc(OC)c1OC 0.355 µM, COc1ccc(/C=C/C(=O)c2ccc([N+](=O)[O-])o2)cc1OC 7.94 µM, C=CCN(C(=O)CSc1nc2c(sc3ccccc32)c(=O)n1CCN(CC)CC)c1ccccc1 28.2 µM, COc1ccc(/C=C2\CN(Cc3ccccc3)C/C(=C\c3ccc(OC)c(O)c3)C2=O)cc1O 3.98 µM, CN1CCN(C(c2ccc(C(F)(F)F)cc2)c2ccc3cccnc3c2O)CC1 (stereo not given) 7.94 µM, NC(c1csc(Nc2nccc(C(F)(F)F)n2)n1)C1CCCCC1 (stereo not given) 3.55 µM, Cc1cc(N/N=C/c2ccccc2[N+](=O)[O-])nc(-n2nc(C)cc2C)n1 3.16 µM, COc1ccc(OCc2cccc(C(=O)Nn3cc([N+](=O)[O-])cn3)c2)cc1 0.398 µM, COc1ccc2c(-c3ccc(S(N)(=O)=O)cc3)c(-c3ccc(S(C)(=O)=O)cc3)sc2c1 28.2 µM, Cc1cc(C)cc(C(=O)NC(=S)Nc2ccc(-c3cc4ccccc4oc3=O)cc2)c1 4.47 µM, O=C(N/N=C\c1cc(Cl)ccc1O)c1ccc(S(=O)(=O)N2CCCCC2)cc1 0.708 µM, O=C(Nc1ccc(Cl)c(Cl)c1)Nc1nnc(CSc2ccccc2)s1 1.78 µM, Cc1cc(C)c2nc(NNC(=O)c3ccc(S(=O)(=O)N4CC(C)CC(C)C4)cc3)sc2c1 (stereo not given) 3.55 µM, CC(=O)N/N=C/c1cc(C(C)(C)C)cc(/C=N/NC(C)=O)c1O 2.82 µM, CCCCCCn1c2c(c(=N)c3c1CCC3)CCC2 3.98 µM, O=[N+]([O-])c1ccccc1S(=O)(=O)Nc1cccc2cccnc12 10 µM, CN[C@H]1C[C@H]2c3[nH]c4ccc(-c5ccc(OC)cc5)cc4c3CCN2C(=O)[C@H]1[C@H](C)O 3.16 µM, Oc1c(Cl)cc(Cl)cc1/C=N/Nc1ncc(Br)cn1 2.51 µM, CCn1cc(C(=O)NCc2ccccc2)c(=O)c2cc(F)c(N3CCN(C(=O)c4ccco4)CC3)cc21 28.2 µM, CCOc1cc(/C=C2\SC(=N)N(c3nccs3)C2=O)ccc1OCCN1CCOCC1 14.1 µM, CCc1cc(-c2[nH]ncc2-c2ccc(OC)cc2)c(O)cc1O 3.98 µM, OC(CN1CCCCC1)Cn1c2ccc(Cl)cc2c2cc(Cl)ccc21 (stereo not given) 3.16 µM, O=C(CCc1ccccc1)N/N=C/c1cc(Br)ccc1O 1.12 µM, CCOC(=O)c1c(SCCN2CCCC2)n(-c2ccccc2)c(=S)n(-c2ccccc2)c1=O 2.24 µM, CCc1c2c(nc3ccc(OC(=O)N4CCC(N5CCCCC5)CC4)cc13)-c1cc3c(c(=O)n1C2)COC(=O)[C@]3(O)CC 0.316 µM, NC(N)=N/N=C/c1ccc2cccc(OCc3ccccc3)c2n1 10 µM, NC(Cc1ccc(C(F)(F)F)cc1)c1csc(Nc2nccc(C(F)(F)F)n2)n1 (stereo not given) 3.55 µM, O=C(N/N=C\c1c(O)ccc2ccccc12)c1ccc(S(=O)(=O)N2CCCCC2)cc1 0.501 µM, O=[N+]([O-])c1ccc(O)c(/C=N/Nc2ncnc3c2cnn3-c2ccccc2)c1 1.26 µM, CCCc1cc(=O)[nH]c(-n2[nH]c3c(c2=O)CCCC3)n1 15.8 µM, Cc1[nH]c2ccccc2c1SCc1nnc(SCc2ccc(Cl)cc2)n1C 31.6 µM, COc1cc(C(=O)O/N=C(\N)Cc2ccc([N+](=O)[O-])cc2)cc(OC)c1OC 2.82 µM, O=C(N/N=C/c1ccccc1O)C1CC(=O)N(c2ccc(F)cc2)C1 (stereo not given) 3.55 µM, COc1ccc(C2CC(c3ccccc3C(F)(F)F)=NN2c2ccc(S(N)(=O)=O)cc2)cc1 (stereo not given) 25.1 µM, CC(C)[C@@H]1CC[C@@H](C)C[C@H]1OC(=O)C[n+]1cc(-c2ccc(Cl)cc2)n2c1CCCCC2 15.8 µM, O=C(N/N=C/c1cc(Br)cc([N+](=O)[O-])c1O)c1ccc(NC(=O)c2ccc(F)cc2)cc1 3.16 µM, C=CCc1cccc(/C=N/NC(=O)CNc2ccccc2)c1O 2.82 µM

Potency, inactive:
O=C(/C=C/Nc1ccc(S(=O)(=O)Nc2ncccn2)cc1)c1ccc(Cl)c(Cl)c1, CC(=O)Oc1ccc(Nc2ccccc2)cc1, O=C(/C=C\c1ccco1)Nc1nc(-c2ccc3ccccc3c2)cs1, Cc1c(C(=O)N2c3ccccc3Sc3ccccc32)cccc1[N+](=O)[O-], Cn1c(CCc2nc3ccccc3[nH]2)nnc1SCC#N, O=C(CSCc1ccc(Cl)cc1)Nc1cc([N+](=O)[O-])ccc1O, Cc1ccsc1/C=C/C1=Cc2c(sc(NC(=O)CSc3n[nH]c(N)n3)c2C#N)C(C)(C)C1, COc1cccc(NC(=O)/C=C/c2ccc(S(=O)(=O)N3CCOCC3)cc2)c1, Cc1ccc(Cc2cnc(N3C(=N)SC(C)C3=O)s2)cc1 (stereo not given), CC(C)(C)c1ccc(NC(=O)N2CCCN(c3c(Cl)cncc3Cl)CC2)cc1, O=S(=O)(c1ccc2nc(COc3ccc(Cl)cc3Cl)[nH]c2c1)N1CCOCC1, Cc1ccc(C)n1-c1ccc(C(=O)N2CCC(C(N)=O)CC2)cc1, CC(C(=O)c1ccc(-c2ccccc2)cc1)[n+]1cccc(NC(=O)c2ccccc2)c1 (stereo not given), O=c1c(O)c(-c2ccccc2)oc2ccccc12
